Screening data (PubChem)
GLP1R inv ag: acts as inverse agonist at human GLP-1 receptor. actives 1.6% (n = 410,000). HEK293 GLP-1R CRE-luciferase, luminescence, 24 h; GLP-1R form is constitutively active. Potency, µM (top dose mostly 38.3 µM), for inactives: top-dose activity change, negative = inhibition, actives largely listed as inhibitors; note: % is set by controls: 0 for no effect and ±100 for the full control effect; nearly all actives have a fitted effect of over 55% in size
Target sequence (P43220 whole entry, looked up): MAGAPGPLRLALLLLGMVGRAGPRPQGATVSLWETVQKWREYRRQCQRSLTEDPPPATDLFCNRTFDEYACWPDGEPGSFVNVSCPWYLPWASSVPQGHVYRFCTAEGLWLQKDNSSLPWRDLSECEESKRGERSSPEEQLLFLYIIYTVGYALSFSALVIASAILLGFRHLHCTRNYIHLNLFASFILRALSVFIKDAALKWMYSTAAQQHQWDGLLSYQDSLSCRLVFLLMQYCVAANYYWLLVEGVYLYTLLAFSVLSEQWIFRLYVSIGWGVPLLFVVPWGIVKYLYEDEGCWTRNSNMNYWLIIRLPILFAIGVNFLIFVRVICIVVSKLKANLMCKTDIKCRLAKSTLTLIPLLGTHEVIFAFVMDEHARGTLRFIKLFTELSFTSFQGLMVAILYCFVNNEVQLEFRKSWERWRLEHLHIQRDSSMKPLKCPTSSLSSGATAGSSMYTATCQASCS
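Readout was luciferase luminescence, measured 12 min after detection reagent at room temperature. Beforehand, GLP-1R reporter HEK293 cells had sat 12 h, then received compounds for 24 hr at 37 deg C.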
GLP1R ag: agonists of human GLP-1 receptor; AID 624172; P43220; Potency, µM (top dose mostly 45.6 µM), without a hit: top-dose activation, hits mostly activators; HEK293 GLP-1R CRE-luciferase, luminescence, 4-6 h; cells express a hypersensitive GLP-1R form; actives 0.007% (n = 380,000); note: % of control where 0% means no effect
TGFb SMAD3 inh: TGF-b pathway inhibition; Potency, µM (top dose mostly 46.1 µM), inactives show at the top dose activity, negative = inhibition, actives largely listed as inhibitors; actives 1.2% (n = 410,000); HepG2 CAGA-GFP TGF-b/SMAD3 reporter, GFP fluorescence, 18 h; TGF-beta stimulated, 500 pg/mL final; note: % is set by controls: 0 for no effect and ±100 for the full control effect; nearly all actives have a fitted effect of over 65% in size
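Inhibition was scored as loss of TGF-beta-induced (500 pg/mL final, 18 hours, 37 degrees C) GFP in HEPG2 cells carrying a CAGA-GFP reporter, in DMEM with 1% FBS. Well GFP was summed per cell; Activity was normalised to unstimulated and stimulated DMSO wells, then concentration-response fitting.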
S2 tox: reduces viability in counter-screen for ATXN expression inhibitors | actives 0.49% (n = 400,000) | S2 cells (HEK-293 line with an ATXN2-luciferase reporter) viability, CellTiter-Fluor protease fluorescence, 24 h | Potency, µM (top dose mostly 56.7 µM), usual class: cytotoxic; note: nearly all actives have a fitted effect of over 40% in size
HepG2 tox: counter-screen for TGF-b inhibitors: cytotoxicity in HepG2 cells. HepG2 CAGA-GFP viability, ATP luminescence, 18 h. Potency, µM (highest dose often 46.1 µM), without a hit: at the highest dose activity change, negative = cytotoxicity, most hits filed as cytotoxic. actives 0.76% (n = 410,000). AID 588856
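CellTiter-Glo luminescence gave cytotoxicity after 18 hours at 37 degrees C. The cells were HepG2 CAGA-GFP in 1% FBS DMEM, stimulated with 500 pg/mL TGF-beta after compound addition. %Activity was normalised to no-cell wells (complete cell-killing) and DMSO (no toxicity), and curves were fitted and classified.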
ATXN2 expr inh: ATXN2 expression inhibition; HEK-293 ATXN2-luciferase reporter, luminescence, 24 h; actives 0.72% (n = 360,000); Potency, µM (top dose mostly 57 µM), for inactives: at the top dose activity change, negative = inhibition, actives largely listed as inhibitors; note: % is set by controls: 0 for no effect and ±100 for the full control effect; nearly all actives have a fitted effect of over 55% in size
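ATXN2-luciferase reporter cells (luciferase flanked by upstream and downstream ATXN2 gene portions) were treated 24 h at 37 °C with compounds at up to 57 uM. SteadyGlo luminescence gave expression; GF-AFC fluorescence gave viability.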
Starred values were filed as active, the others as inactive; i = inactive; ? = inconclusive; . = not tested or not shown; [ ] = another dose, or the depositor's remark. Sampled rows, rich in hits. Any-hit rate of the full collection: about 3.7%. Calls come from the whole dose curve; as a rule, active = well fitted curve in the direction sought with a large enough effect; inconclusive = small, poorly fitted or top-dose-only effect, or another doubt; inactive = no such curve, though single readings can be large; an effect the other way counts as inactive or inconclusive. Potency is the fitted concentration of half-maximal effect.

SMILES	GLP1R inv ag	GLP1R ag	TGFb SMAD3 inh	S2 tox	HepG2 tox	ATXN2 expr inh
C=C1C(=O)O[C@@H]2C[C@@H](C)[C@H]3C=CC(=O)[C@]3(O)C[C@@H]12	-6%	1%	13µM*	.	-40%	?
COc1ccc(S(=O)(=O)N(CC(=O)NCc2ccccc2OC)c2ccc(C)cc2)cc1	3.2µM*	.	?	.	-16%	.
C[C@]12CC[C@H]3[C@@H](CCC4=CC(=O)CC[C@@]43C)[C@@H]1CC[C@@H]2C(=O)O	.	.	.	i	.	7%
CCOc1ccc(-c2cc(C(=O)N3CCN(c4cccc(C(F)(F)F)c4)CC3)c3ccccc3n2)cc1	?	.	-11%	i	1%	10%
Cc1ccc(OP(=O)(NCc2ccccc2)Oc2ccc(C)cc2)cc1	7.1µM*	7%	?	i	-78%	1%
CN(Cc1cccc(-c2ccncc2)c1)C(=O)Oc1ccc([N+](=O)[O-])cc1	?	10%	.	32µM*	.	25µM*
CCON=C(CC)C1=C(O)CC(c2c(C)cc(C)cc2C)CC1=O (configuration not stated)	.	12%[96 µM]	.	.	.	.
CN1C2CCC1CC(OC(=O)c1ccc(Cl)cc1)C2 (configuration not stated)	?	-8%	0%	i	-30%	-14%
O=C(C[C@@H]1CC[C@@H]2[C@H](COC[C@H](O)CN2Cc2cccc(C(F)(F)F)c2)O1)NCc1ccc(Cl)cc1	10µM*	.	.	.	.	.
CCOC(=O)[C@]12Cc3cc(Cl)ccc3[C@H]1N(C(C)C)C(=O)c1ccccc12	?	-14%	.	6.3µM*	.	5.6µM*
CCOC(=O)[C@]12Cc3cc(Cl)ccc3[C@H]1N(CC(=O)OC)C(=O)c1ccccc12	7.9µM*	-13%	.	7.9µM*	.	7.1µM*
Cn1c(=O)oc2cc(S(=O)(=O)N3CCCC(C(=O)N4CCN(c5cccc(Cl)c5)CC4)C3)ccc21 (configuration not stated)	11%	0%	?	?	1%	-16%
CN1C(CC(O)c2ccccc2)CCCC1CC(O)c1ccccc1 (configuration not stated)	-9%	?	14%	i	-19%	-5%
O=C(Nc1ccc(OC(F)(F)F)cc1)Oc1ccccc1N1CCOCC1	-16%	-7%	?	i	-65%	-25%
CN(C(=O)CNC(=O)OCc1ccccc1)c1ccc(Br)cc1C(=O)c1ccccc1Cl	2.8µM*	-4%	?	i	-14%	0%
CN(C)NC(=O)CCC(=O)O	.	.	.	.	.	-7%
CC(Cc1ccccc1)NCCn1cnc2c1c(=O)n(C)c(=O)n2C (configuration not stated)	.	-4%[96 µM]	.	i	.	1%[116 µM]
CCN1CCN(C(=O)Cc2c(C)n(C(=O)c3ccc(Cl)cc3)c3ccc(OC)cc23)CC1	?	14%	-17%	?	-22%	-13%
CCNC(=O)CC1N=C(c2ccc(Cl)cc2)c2cc(OC)ccc2-n2c(C)nnc21 (configuration not stated)	.	.	.	.	.	77%
O=C(CCC(=O)N1C[C@H]2C[C@@H](C1)c1cccc(=O)n1C2)NCc1cccc(C(F)(F)F)c1	-20%	-4%	7%	i	-2%	-9%
COC(=O)C1=C(c2cc3ccccc3s2)C[C@@H]2CC[C@H]1N2C(=O)N1CCC(C)CC1	10µM*	25%	?	i	1%	-12%
CC(=O)c1ccc(N2CCN(S(=O)(=O)c3cc(-c4onc(C)c4C)ccc3C)CC2)cc1	-2%	.	?	.	-21%	.
CC(C)(O)/C=C/C(=O)[C@](C)(O)C1[C@H](O)C[C@@]2(C)C3CC=C4C(C[C@H](O)[C@@H](O)C4(C)C)[C@]3(C)C(=O)C[C@]12C (some centres not stated)	?	-4%	0.71µM*	?	3%	?
C=CCn1c(O)c(C(C)=NCc2cc(OC)cc(OC)c2)c(=O)[nH]c1=O	-3%	17%	-10%	i	7.1µM*	?
CC(=O)Nc1ccc(OC[C@](C)(O)C(=O)Nc2ccc([N+](=O)[O-])c(C(F)(F)F)c2)cc1	.	.	.	.	.	4%
SMILES	GLP1R inv ag	GLP1R ag	TGFb SMAD3 inh	S2 tox	HepG2 tox	ATXN2 expr inh
CCNC1(c2cccs2)CCCCC1=O (configuration not stated)	.	.	.	i	.	.
Cc1c2ccncc2c(C)c2c1[nH]c1ccccc12	-8%	0%	?	?	13µM*	14µM*
CN1CC[C@]23c4c5ccc(O)c4O[C@H]2[C@@H](O)C=C[C@H]3[C@H]1C5	.	.	.	i	.	52%[116 µM]
COc1cccc(NP(=O)(Oc2ccccc2)Oc2ccccc2)c1	5µM*	-4%	18µM*	i	-6%	-13%
COC(=O)C1=C(c2ccc(OC(F)(F)F)cc2)C[C@@H]2CC[C@H]1N2C(=O)NCC1CC1	10µM*	6%	-26%	i	-17%	-21%
CC1OC(OC2C=C3CCC4C(CCC5(C)C(c6ccc(=O)oc6)CCC45O)C3(C)CC2)C(O)C(OC2OC(CO)C(O)C(O)C2O)C1O (configuration not stated)	-72%	-36%	0.4µM*	?	-54%	0.0075µM*
Cc1ccc(NC(=O)N2CCN(c3cc(-c4noc(C)n4)ccc3C)CC2)c(F)c1	?	-2%	?	i	-24%	-8%
COc1ccc(CNCCc2c(C)[nH]c3ccc(OC(F)(F)F)cc23)c(OC)c1	2µM*	2%	?	?	-88%	?
CN(C)c1ccc(-[n+]2c(-c3ccccc3)cc(-c3ccccc3)cc2-c2ccccc2)cc1	?	4%	4µM*	?	-36%	?
COc1ccc2c3c1OC1C(O)C=CC4[C@@H](C2)NCC[C@]314 (some centres not stated)	.	-3%[96 µM]	.	.	.	.
Fc1ccc(C(OCCN2CCCC2)c2ccc(Br)cc2)cc1 (configuration not stated)	5.6µM*	3%	?	i	-24%	-23%
